PI5P4Ka inh: inhibitors of human PI5P4K alpha; AID 652105; 1.2% of 330,000 active; PI5P4Kalpha enzyme, ADP-Glo luminescence, 60 min; stronger effect = lower value; max response, %; P48426; active = max response of -50% or lower; inconclusive = between -30% and -50%; inactive = -30% or higher; also: value at the top dose of about 77 µM; % is scaled to controls: 0 for no effect and ±100 for the full control effect
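qHTS, 1536-well: enzyme/substrate mix, compound by pin tool, 5 microM ATP final; RT 60 min; ADP-Glo reagents 1 (45 min) then 2 (30 min); luminescence.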
JMJD2A Tudor: blocks the human JMJD2A Tudor domain; AlphaScreen JMJD2A-Tudor / H3K4me3 peptide binding; O75164; 4.4% of 390,000 active; AID 504339; Potency, µM (top dose mostly 114 µM), for inactives: at the top dose activity change, negative = inhibition, actives largely listed as inhibitors; also: potency is read from the fitted curve at half-maximal effect; % is scaled to controls: 0 for no effect and ±100 for the full control effect; nearly all actives have a fitted effect of over 50% in size
PLK1 PBD block: blocks phosphopeptide binding to human PLK1 polo-box domain; P53350; 2.8% of 360,000 active; Potency, µM, for the others: max response, negative = inhibition, actives largely listed as inhibitors; Plk1 PBD binding of FITC phosphopeptide, fluorescence polarization; also: potency is read from the fitted curve at half-maximal effect; series mostly up to about 57 µM; % is scaled to controls: 0 for no effect and ±100 for the full control effect; nearly all actives have a fitted effect of over 65% in size
BAZ2B inh: inhibitors of human BAZ2B bromodomain; AID 504333; Potency, µM (top dose mostly 114 µM), without a hit: at the top dose activity change, negative = inhibition, most hits filed as inhibitors; 4.4% of 360,000 active; Q9UIF8; AlphaScreen BAZ2B-H3K14Ac peptide displacement; also: potency is read from the fitted curve at half-maximal effect; % is scaled to controls: 0 for no effect and ±100 for the full control effect; nearly all actives have a fitted effect of over 60% in size
Target sequence (Q9UIF8 whole entry, looked up): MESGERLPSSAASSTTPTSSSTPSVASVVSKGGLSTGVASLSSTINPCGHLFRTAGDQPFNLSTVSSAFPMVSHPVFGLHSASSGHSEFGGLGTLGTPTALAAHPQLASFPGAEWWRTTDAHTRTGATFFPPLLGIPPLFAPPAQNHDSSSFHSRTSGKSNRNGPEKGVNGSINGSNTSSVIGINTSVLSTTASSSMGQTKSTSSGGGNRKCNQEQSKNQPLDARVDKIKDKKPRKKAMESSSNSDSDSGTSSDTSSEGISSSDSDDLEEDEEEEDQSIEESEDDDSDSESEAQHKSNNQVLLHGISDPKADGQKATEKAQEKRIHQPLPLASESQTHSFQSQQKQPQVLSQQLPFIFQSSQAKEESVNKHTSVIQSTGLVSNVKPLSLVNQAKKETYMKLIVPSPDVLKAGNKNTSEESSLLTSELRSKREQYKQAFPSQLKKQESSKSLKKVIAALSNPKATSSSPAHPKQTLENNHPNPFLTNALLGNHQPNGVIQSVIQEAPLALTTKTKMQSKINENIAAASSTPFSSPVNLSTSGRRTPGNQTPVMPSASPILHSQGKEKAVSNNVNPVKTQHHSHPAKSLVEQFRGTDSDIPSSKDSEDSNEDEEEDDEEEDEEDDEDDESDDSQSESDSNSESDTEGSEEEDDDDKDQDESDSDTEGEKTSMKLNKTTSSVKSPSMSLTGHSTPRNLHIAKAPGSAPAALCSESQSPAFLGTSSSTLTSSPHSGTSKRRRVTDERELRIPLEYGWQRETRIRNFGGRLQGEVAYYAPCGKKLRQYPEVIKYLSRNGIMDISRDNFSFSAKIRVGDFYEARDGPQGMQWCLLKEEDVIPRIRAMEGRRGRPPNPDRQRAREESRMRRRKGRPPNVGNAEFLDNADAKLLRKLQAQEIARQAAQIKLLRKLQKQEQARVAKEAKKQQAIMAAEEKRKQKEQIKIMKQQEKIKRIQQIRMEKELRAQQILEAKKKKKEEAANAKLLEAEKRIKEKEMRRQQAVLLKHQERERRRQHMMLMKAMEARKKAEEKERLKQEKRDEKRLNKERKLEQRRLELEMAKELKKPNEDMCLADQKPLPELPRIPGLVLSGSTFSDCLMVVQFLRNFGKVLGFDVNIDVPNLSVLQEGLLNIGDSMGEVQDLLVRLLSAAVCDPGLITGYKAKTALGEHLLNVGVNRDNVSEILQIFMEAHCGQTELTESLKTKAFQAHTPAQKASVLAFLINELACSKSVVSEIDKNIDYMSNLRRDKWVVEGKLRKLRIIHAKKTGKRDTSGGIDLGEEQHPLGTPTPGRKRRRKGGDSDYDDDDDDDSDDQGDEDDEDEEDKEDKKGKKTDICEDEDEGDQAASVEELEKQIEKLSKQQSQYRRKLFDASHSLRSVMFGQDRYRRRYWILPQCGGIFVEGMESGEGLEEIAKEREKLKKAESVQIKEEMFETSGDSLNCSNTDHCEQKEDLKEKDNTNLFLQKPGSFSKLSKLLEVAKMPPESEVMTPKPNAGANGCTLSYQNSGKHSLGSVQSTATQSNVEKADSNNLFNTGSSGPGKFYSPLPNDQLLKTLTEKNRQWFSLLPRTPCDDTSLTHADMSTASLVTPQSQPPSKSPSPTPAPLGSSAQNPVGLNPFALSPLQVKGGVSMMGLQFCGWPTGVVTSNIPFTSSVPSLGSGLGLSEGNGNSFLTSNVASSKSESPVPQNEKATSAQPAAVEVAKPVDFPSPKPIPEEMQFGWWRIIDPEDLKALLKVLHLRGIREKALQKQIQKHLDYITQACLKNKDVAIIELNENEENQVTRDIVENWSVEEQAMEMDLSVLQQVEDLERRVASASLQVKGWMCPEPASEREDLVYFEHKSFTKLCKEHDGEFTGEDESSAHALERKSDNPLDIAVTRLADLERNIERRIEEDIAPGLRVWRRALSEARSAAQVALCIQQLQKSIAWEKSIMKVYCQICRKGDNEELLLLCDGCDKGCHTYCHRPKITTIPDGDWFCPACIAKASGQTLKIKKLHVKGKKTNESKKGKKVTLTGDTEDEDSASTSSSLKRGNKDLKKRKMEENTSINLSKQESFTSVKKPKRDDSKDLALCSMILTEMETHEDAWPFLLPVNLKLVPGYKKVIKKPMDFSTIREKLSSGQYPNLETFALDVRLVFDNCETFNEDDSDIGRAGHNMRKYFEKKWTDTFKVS
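Compounds, titrated to a top concentration of 110 uM, were incubated 30 min at room temperature with preformed BAZ2B/acetyl-K14 H3 peptide complex (50 nM each). Proximity signal was measured by AlphaScreen after 20 min with beads.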
HP1b binding inh: inhibitors of HP1-beta chromodomain binding to methylated histone tails; AlphaScreen HP1-beta / biotin-H3K9me3 peptide binding; 0.56% of 390,000 active; Potency, µM (doses to about 114 µM), inactives show top-dose activity change, negative = inhibition, actives largely listed as inhibitors; P83916; also: potency is read from the fitted curve at half-maximal effect; nearly all actives have a fitted effect of over 70% in size
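HP1-beta protein (50 nM final) preincubated 30 min at room temperature with biotinylated H3(1-18)K9me3 peptide (50 nM) in PBS pH 7.4, 0.01% Tween-20, then compound added for 30 min. AlphaScreen streptavidin donor/nickel chelate acceptor beads (10 ug/mL final), 30 min dark, luminescence read.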
G9a inh: inhibitors of human histone lysine methyltransferase G9a; Q96KQ7; G9a H3K9 monomethylation, AlphaScreen, 2 h; Potency, µM (top dose mostly 102 µM), inactives show top-dose activity, negative = inhibition, hits mostly inhibitors; 8.8% of 350,000 active; also: potency is read from the fitted curve at half-maximal effect; % is scaled to controls: 0 for no effect and ±100 for the full control effect; nearly all actives have a fitted effect of over 75% in size
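Signal arises when biotinylated H3K9 peptide, once monomethylated, bridges streptavidin donor and antibody-captured acceptor beads. Enzyme at 20 nM was preincubated 15 min with test compounds; peptide 500 nM and SAM 20 uM then reacted for 2 h.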
An asterisk follows results filed as active; ? = inconclusive; · = no result given; [ ] = dose if it differs, or a comment. Only some compounds are listed: those with a hit (about 12% of all), similar ones and a draw of the others. Unless noted, calls follow the shape of the dose curve; as a rule, active = well fitted curve in the direction sought with a large enough effect; inconclusive = small, poorly fitted or top-dose-only effect, or another doubt; inactive = no such curve, though single readings can be large; an effect the other way counts as inactive or inconclusive.

SMILES | PI5P4Ka inh | JMJD2A Tudor | PLK1 PBD block | BAZ2B inh | HP1b binding inh | G9a inh
COc1ccc(CNC(=O)C(=O)Nc2ccc(OC)cc2OC)cc1 | · | -2% | · | -2% | 28% | 11%[59 µM]
COc1ccc(CNC(=O)C2Cc3cc(S(=O)(=O)N4CCCC4)ccc3N2C(C)=O)c(OC)c1 (stereo not given) | 0 | -23% | -12% | ? | 42% | 22µM*
CCOc1cccc(/C(O)=C2/C(=O)C(=O)N(Cc3ccco3)C2c2ccncc2)c1 (stereo not given) | -1 | ? | -16% | ? | 42% | 45µM*
Nc1ccc(N=Nc2ccccc2O)c(N)c1 | -10 | 35µM* | -4% | · | ? | ·
COc1ccc(Cl)cc1NC(=O)NCc1ccco1 | 0 | -7% | -6% | 1% | 22% | -7%
COCc1nnc(NC(=O)C2CC(=O)N(C3CCCC3)C2)s1 (stereo not given) | 2 | -6% | ? | -1% | -10% | 28µM*
Cn1cc(-c2nc3cnc(Oc4cccc(Cl)c4)nc3n(C3CC3)c2=O)c2ccccc21 | · | · | · | · | · | 5%[0.501 µM]
Cc1cccc(N=C2NN=C(c3ccccc3F)CS2)c1C | -2 | -13% | -3% | -28% | 24% | ?
COc1ccc(-n2nc(C(=O)NCC(=O)NCCC3=CCCCC3)c3ccccc3c2=O)cc1OC | 3 | -13% | -3% | 3% | -8% | 50µM*
CCOC(=O)C1CCN(Cc2ccc(O)c(OC)c2)CC1 | 0 | 3.2µM* | 0% | ? | ? | 32µM*
Cc1ccc(NC(=S)Nc2ccc(S(=O)(=O)Nc3ncccn3)cc2)cc1Cl | · | · | · | -4% | · | -36%
CCOC(=O)C1=C(C(C)=O)C(c2cccnc2)C(C#N)=C(N)O1 (stereo not given) | -2 | ? | -7% | -7% | 17% | -4%[12.7 µM]
O=C1c2ccccc2C(Nc2ccc(S(=O)(=O)N3CCOCC3)cc2)N1c1cccnc1 (stereo not given) | 0 | 6% | 1% | 2% | 11% | -21%
Clc1ccc(N/N=C/c2cccnc2)cc1 | 1 | ? | -1% | ? | 3% | 4µM*
CC(C)CCNC(=O)c1cc(Sc2ccc(F)cc2F)nc2ccccc12 | · | -20% | · | 0% | 3% | 0%[59 µM]
COc1ccc(N2C(=NC(=O)C3CCCO3)SC3CS(=O)(=O)CC32)cc1 (stereo not given) | 2 | -11% | 0% | -4% | 34% | 5%
O=C(O)c1ccc(N2CCCCC2)cc1O | -7 | -8% | 2% | -5% | 37% | ·
COC(=O)CSc1nc2cc(OC)ccc2n1C | 6 | -9% | -5% | -26% | 24% | 71µM*
CCn1ncc(C(=O)Nc2ccc([N+](=O)[O-])cc2OC)c1C | -1 | -8% | -1% | · | 38% | ·
COc1ccc(-c2[nH]ncc2CN2CCC(N3CCSCC3)CC2)cc1F | 0 | -21% | -10% | -26% | -8% | 2%
COC(=O)c1cccc(Cn2c(Cl)c(/C=N/Nc3ccccc3C)sc2=O)c1 | -12 | ? | -4% | 35µM* | -13% | 10µM*
COc1ccccc1CNc1cc(-c2cccc(C#N)c2)ncn1 | · | · | · | · | · | 16%[0.501 µM]
O=c1[nH]c(CN2CCCCC2)ccc1O | -7 | · | -24% | · | · | ·
CCN(CC(=O)Nc1cc(S(=O)(=O)N2CCOCC2)ccc1C)Cc1ccccc1 | -4 | -1% | 2% | 5% | 17% | -32%
CCOc1ccc(NC(=O)CCN2CCN(S(=O)(=O)c3cc(Cl)ccc3OC)CC2)cc1 | 8 | -13% | -2% | 0% | 27% | ?
SMILES | PI5P4Ka inh | JMJD2A Tudor | PLK1 PBD block | BAZ2B inh | HP1b binding inh | G9a inh
CCOC(=O)C1(CC2CCCCO2)CCN(C(=O)Nc2cccc(SC)c2)CC1 (stereo not given) | -8 | ? | 21µM* | -5% | ? | -7%
Cc1noc(-c2ccc(-c3noc(-c4ccc(Cl)cc4)n3)cc2)n1 | · | -10% | · | 6% | 7%[57 µM] | 8%[59 µM]
COc1ccc(-n2c(=O)c(-c3ccc(Cl)cc3)nc3cnc(N(C)C)nc32)cc1 | · | · | · | · | · | -17%[0.501 µM]
Cc1nc(NC(=O)/C=C/c2ccco2)sc1C | ? | -33% | -17% | ? | -7% | ?
CCN(CC)C(=O)c1sc(NC(=O)c2c(OC)cccc2OC)c(C#N)c1C | -2 | -4% | ? | -19% | -1% | 18µM*
O=C(CSc1nc2ccccc2s1)Nc1ccc(N2CCOCC2)c(Cl)c1 | 7 | -22% | -3% | 4% | 23% | 7.1µM*
O=C(O)c1ccc(NC(=S)Nc2ccc(S(=O)(=O)Nc3ccccn3)cc2)cc1 | ? | -14% | ? | · | -17% | ·
O=C(c1cccc(F)c1)N1CCC[C@@]2(CCN(c3ccccc3)C2)C1 | · | · | · | · | · | 6%[12.7 µM]
COc1ccc(NC(=O)CCCC(=O)O)cc1Cl | 4 | -9% | -8% | -7% | 13% | -4%
O=C(C[C@H]1C/C=C\CC[C@H](Cc2ccc(F)cc2)C(=O)OC[C@H]2CCCN2C1=O)N[C@@H](CO)Cc1ccccc1 | 6 | ? | -1% | · | 26% | ·
COc1ccc(Nc2ccccc2N)cc1 | -6 | 45µM* | 6% | 35µM* | ? | 16µM*
CCOC(=O)c1c(C)[nH]c(-c2csc(N)n2)c1C | -2 | ? | ? | ? | ? | 28µM*
CCCCCCNC(=O)N[C@@H](C(=O)NCCC[C@H]1CN2C(=NC[C@@H]2Cc2ccccc2)N1CCc1cccc(OC)c1)C(C)C | -83* | 5µM* | 1.5µM* | 25µM* | ? | ?
Cc1ccc(-c2nc(N=Nc3ccc(O)cc3)n[nH]2)cc1 | -17 | ? | 3% | ? | -28% | 50µM*
CC(/C=C1\SC(=S)N(CCC(=O)Nc2cccc(C(=O)O)c2)C1=O)=C\c1ccccc1 | -77* | ? | 24µM* | 56µM* | 71µM* | 45µM*
Cc1ccsc1C(=O)N1CCN(S(=O)(=O)c2cccc(F)c2)CC1 | 0 | -17% | -5% | 7% | -14% | 28µM*
O=C(Nc1cccc2cccnc12)c1ccccc1[N+](=O)[O-] | · | -11% | · | 2%[57.1 µM] | 20% | -35%[59 µM]
COc1ccc(N(C)S(=O)(=O)c2ccc3c(c2)n(C)c(=O)c(=O)n3C)cc1 | · | -1% | · | · | 31% | 10%[59 µM]
COc1ccc2c(c1)[nH]c1c(=O)n(/N=C/c3ccc(OC)c(COc4ccccn4)c3)cnc12 | -13 | 79µM* | 0% | 4% | 7% | 9%
O=C(Nc1ccc2c(c1)OCO2)c1ccc(N2CCCC2)c([N+](=O)[O-])c1 | -10 | ? | -16% | 35µM* | ? | 10µM*

Screening data deposited in PubChem BioAssay by National Center for Advancing Translational Sciences (NCATS).
